# Several values for one entry are separate records, joined by “and”; a condition that tells them apart may be missing. Equal values may be shown once. Results filed as inconclusive are left out. A call without a number means that no potency is given here. A number with no mark means an inactive call. Activity calls are given as the source filed them. Unless noted, calls follow the shape of the dose curve; as a rule, active = well fitted curve in the direction sought with a large enough effect; inconclusive = small, poorly fitted or top-dose-only effect, or another doubt; inactive = no such curve, though single readings can be large; an effect the other way counts as inactive or inconclusive.
# Tests used:
# [1] = biological target: Cellular tumor antigen p53 (Homo sapiens) (UniProt P04637); assay: Primary qHTS for small molecule compounds that upregulate eGFP-tagged delta133p53alpha (in N-terminal) cells. (AID 2060322); settings: NCI-H358 eGFP-delta133p53alpha fluorescence, 24 h; activation: hits give high values;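 also: cells pre-induced with doxycycline then dosed without doxycycline; series mostly up to about 56 µM; nearly all actives have a fitted effect of over 75% in size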
# Chain of Cellular tumor antigen p53 (Homo sapiens) (P04637 whole entry, looked up, the tested form may be a part): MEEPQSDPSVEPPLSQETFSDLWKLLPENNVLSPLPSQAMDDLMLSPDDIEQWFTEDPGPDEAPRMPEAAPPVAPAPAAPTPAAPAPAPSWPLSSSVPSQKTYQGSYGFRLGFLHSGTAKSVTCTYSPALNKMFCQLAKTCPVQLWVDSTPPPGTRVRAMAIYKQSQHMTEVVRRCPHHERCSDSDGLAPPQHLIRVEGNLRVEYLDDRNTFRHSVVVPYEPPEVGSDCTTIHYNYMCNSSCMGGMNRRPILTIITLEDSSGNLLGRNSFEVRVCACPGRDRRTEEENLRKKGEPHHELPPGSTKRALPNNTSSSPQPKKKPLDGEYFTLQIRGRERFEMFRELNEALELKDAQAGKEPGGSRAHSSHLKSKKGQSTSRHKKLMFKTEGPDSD
# Procedure, shortened: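 NCI-H358 cells pre-induced 24 h with 10 ng/ml doxycycline for eGFP-delta133p53alpha, plated dox-free and exposed 24 h at 37C to titrated compounds. Fixed, Hoechst-stained; gated GFP peak intensity by laser scanning cytometry, normalized to DMSO (0%) and 57.5 uM 5-azacytidine (100%).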
# [2] = biological target: Cellular tumor antigen p53 (Homo sapiens) (UniProt P04637); assay: Primary qHTS for small molecule compounds that upregulate eGFP-tagged delta133p53alpha (in C-terminal) cells. (AID 2060324); also: potency is read from the fitted curve at half-maximal effect
# Procedure, shortened: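 Doxycycline (100 ng/ml, 24 h) first induced the eGFP fusion in NCI-H358 C-terminal-tag cells. Washed-out cells then received titrated compounds for 24 h at 37 °C before paraformaldehyde fixation, Hoechst staining and cytometric GFP quantification.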
# [3] = biological target: Aldehyde dehydrogenase, mitochondrial (Homo sapiens) (UniProt P05091); assay: qHTS for Inhibitors of the Aldehyde Dehydrogenase Family (ALDH2) Validation screens (AID 2061302; active = well fitted inhibition curve with a large enough effect; title and protocol of this record describe different tests)
# [4] = biological target: Aldehyde dehydrogenase, mitochondrial (Homo sapiens) (UniProt P05091); assay: qHTS for Inhibitors of the Aldehyde Dehydrogenase Family (ALDH2) Confirmatory screens (AID 2061303; active = well fitted inhibition curve with a large enough effect; title and protocol of this record describe different tests; also: nearly all actives have a fitted effect of over 45% in size)
# [5] = qHTS for Inhibitors of the Aldehyde Dehydrogenase Family (ALDH1A2, ALDH1A3, ALDH2, ALDH3A1) (AID 2061307); also: nearly all actives have a fitted effect of over 50% in size
# [6] = biological target: Aldehyde dehydrogenase, mitochondrial (Homo sapiens) (UniProt P05091); assay: qHTS for Inhibitors of the Aldehyde Dehydrogenase Family (ALDH2) Primary screen (AID 2061308); also: nearly all actives have a fitted effect of over 55% in size
# [7] = biological target: Retinaldehyde dehydrogenase 3 (Homo sapiens) (UniProt P47895); assay: qHTS for Inhibitors of the Aldehyde Dehydrogenase Family (ALDH1A3) Confirmatory screens (AID 2061311); also: nearly all actives have a fitted effect of over 60% in size
# [8] = biological target: Retinaldehyde dehydrogenase 3 (Homo sapiens) (UniProt P47895); assay: qHTS for Inhibitors of the Aldehyde Dehydrogenase Family (ALDH1A3) Validation screen (AID 2061312); also: nearly all actives have a fitted effect of over 45% in size
# [9] = biological target: Retinal dehydrogenase 2 (Homo sapiens) (UniProt O94788); assay: qHTS for Inhibitors of the Aldehyde Dehydrogenase Family (ALDH1A2) Confirmation screens (AID 2061314); also: nearly all actives have a fitted effect of over 65% in size
# [10] = biological target: Retinaldehyde dehydrogenase 3 (Homo sapiens) (UniProt P47895); assay: qHTS for Inhibitors of the Aldehyde Dehydrogenase Family (ALDH1A3) Primary screen (AID 2061315)
# [11] = biological target: Aldehyde dehydrogenase 1A1 (Homo sapiens) (UniProt P00352); assay: qHTS for Inhibitors of the Aldehyde Dehydrogenase Family (ALDH1A1) Confirmatory screens (AID 2061316); also: nearly all actives have a fitted effect of over 65% in size
smiles,measurement,setting,value
Cc1nc2n(c(=O)c1CCN1CCC(c3noc4cc(F)ccc34)CC1)CCCC2O (stereo unspecified),activation,[1],3.58%
same,Potency,[2],inactive
same,Potency,[3],inactive
O=C(O)Cc1c[nH]c2ccc(O)cc12,activation,[1],8.12%
same,Potency,[2],inactive
same,Potency,[3],inactive
N.N.O=C(O)C1(C(=O)O)CCC1.[Pt+2],activation,[1],-8.5%
same,Potency,[2],inactive
same,Potency,[3],inactive
CCCC[C@@]1(C2CCCC2)Cc2cc(OCC(=O)O)c(Cl)c(Cl)c2C1=O,activation,[1],-7.36%
same,Potency,[2],inactive
same,Potency,[3],inactive
NC[C@@H]1O[C@H](C23CC4CC(CC(C4)C2)C3)Cc2c1ccc(O)c2O,activation,[1],44.4%
same,Potency,[2],23.9 µM (active)
same,Potency,[3],inactive
CN1CCc2cc(NC(=O)Nc3cccnc3)ccc21,activation,[1],-9.58%
same,Potency,[2],inactive
same,Potency,[3],inactive
Cc1cccc(C#Cc2ccccc2)n1,activation,[1],-6.63% and 22.8%
same,Potency,[2],inactive
same,Potency,[3],inactive
O=c1cc(O)cc(/C=C/c2ccc(O)c(O)c2)o1,activation,[1],-54.7%
same,Potency,[2],inactive
same,Potency,[3],inactive
CC(=O)N[C@H](C(=O)O)C(C)(C)SN=O,activation,[1],-54.1%
same,Potency,[2],inactive
same,Potency,[3],inactive
Oc1ccc(C2CNCc3sccc32)cc1O (stereo unspecified),activation,[1],8.23%
same,Potency,[2],inactive
same,Potency,[3],inactive
NCCC1CCCC(CCN)N1 (stereo unspecified),activation,[1],10.3%
same,Potency,[2],inactive
same,Potency,[3],inactive
CC(N)(Cc1ccc(O)c(O)c1)C(=O)O (stereo unspecified),activation,[1],-16.9%
same,Potency,[2],inactive
same,Potency,[3],inactive
Oc1cc2c(cc1O)CN(C(=S)NCCc1ccc(Cl)cc1)CCC2,activation,[1],-14.7%
same,Potency,[2],inactive
same,Potency,[3],inactive
Cc1ccc(O)c(N=Nc2ccccc2)n1,activation,[1],34%
same,Potency,[2],inactive
same,Potency,[3],inactive
COc1cc(C(=O)OCCCN2CCCN(CCCOC(=O)c3cc(OC)c(OC)c(OC)c3)CC2)cc(OC)c1OC,activation,[1],-3.95% and -82%
same,Potency,[2],inactive
same,Potency,[3],inactive
CCCCCCCCCC[Si](C)(C)CCC(=O)NC(Cc1ccc(C)cc1)c1ccccc1 (stereo unspecified),activation,[1],-9.05%
same,Potency,[2],inactive
same,Potency,[3],inactive
C=CCN1CCc2cc(O)c(O)cc2C(c2ccccc2)C1 (stereo unspecified),activation,[1],-43.2%
same,Potency,[2],inactive
same,Potency,[3],inactive
Nc1ccn([C@H]2O[C@H](CO)[C@@H](O)C2(F)F)c(=O)n1,activation,[1],7.37%
same,Potency,[2],inactive
same,Potency,[3],inactive
Cc1cc(N)c2ccccc2[n+]1CCCCCCCCCC[n+]1c(C)cc(N)c2ccccc21,activation,[1],10%
same,Potency,[2],inactive
same,Potency,[3],inactive
same,Potency,[4],inactive
same,Potency,[5],inactive
same,Potency,[6],inactive
same,Potency,[7],inactive
same,Potency,[8],inactive
same,Potency,[9],inactive
same,Potency,[10],inactive
same,Potency,[11],inactive
Clc1ccc(N2CCN(Cc3c[nH]c4ncccc34)CC2)cc1,activation,[1],-17.7%
same,Potency,[2],inactive
same,Potency,[3],inactive
COc1cc2c(cc1OC)-c1cc(=Nc3c(C)cc(C)cc3C)n(C)c(=O)n1CC2,activation,[1],-30.7%
same,Potency,[2],inactive
same,Potency,[3],inactive
C#CCN(C)Cc1ccccc1,activation,[1],2.82% and -8.29%
same,Potency,[2],inactive
same,Potency,[3],inactive
Nc1c(S(=O)(=O)O)cc(Nc2ccc(Nc3nc(Cl)nc(Nc4ccc(S(=O)(=O)O)cc4)n3)c(S(=O)(=O)O)c2)c2c1C(=O)c1ccccc1C2=O,activation,[1],-2.44%
same,Potency,[2],inactive
same,Potency,[3],inactive
COC(=O)[C@H]1[C@H]2C[C@H]3c4[nH]c5ccccc5c4CCN3C[C@H]2CC[C@@H]1O,activation,[1],-1.08%
same,Potency,[2],inactive
same,Potency,[3],inactive
Cc1scc2c1N(C(=O)CN1CCN(C)CC1)c1ccccc1NC2=O,activation,[1],-13.4% and -3.34%
same,Potency,[2],inactive
same,Potency,[3],inactive
same,Potency,[4],inactive
same,Potency,[5],inactive
same,Potency,[7],inactive
same,Potency,[9],inactive
NC1CCN(O)C1=O (stereo unspecified),activation,[1],-20%
same,Potency,[2],inactive
same,Potency,[3],inactive
CCC1(O)CC2CN(CCc3c([nH]c4ccccc34)[C@@](C(=O)OC)(c3cc4c(cc3OC)N(C=O)C3[C@]45CCN4CC=C[C@@](CC)([C@@H](OC(C)=O)[C@]3(O)C(=O)OC)[C@H]45)C2)C1 (stereo partly specified),activation,[1],32.1%
same,Potency,[2],inactive
same,Potency,[3],inactive
CCOC(=O)c1cnc2c(cnn2CC)c1NN=C(C)C,activation,[1],11.7% and -44.5%
same,Potency,[2],inactive
same,Potency,[3],inactive
same,Potency,[4],inactive
same,Potency,[5],inactive
NC(Cc1ccc(Cl)cc1)C(=O)O (stereo unspecified),activation,[1],-15.1% and -12.2%
same,Potency,[2],inactive
same,Potency,[3],inactive
CN(CCCOc1ccc(Cc2ccccc2)cc1)CCC(=O)O,activation,[1],-0.922% and -7.16%
same,Potency,[2],inactive
same,Potency,[3],inactive
same,Potency,[4],inactive
same,Potency,[5],inactive
same,Potency,[7],inactive
same,Potency,[8],inactive
same,Potency,[10],inactive
c1cnc(N2CCN(Cc3ccc4c(c3)OCO4)CC2)nc1,activation,[1],8.37% and 9.57%
same,Potency,[2],inactive
same,Potency,[3],inactive
O=c1[nH]c(=O)c2nc3ccccc3nc2[nH]1,activation,[1],-4.5%
same,Potency,[2],inactive
same,Potency,[3],inactive
NO,activation,[1],-15.6%
same,Potency,[2],inactive
same,Potency,[3],inactive
O=C(CCCN1CCC(O)(c2cccc(C(F)(F)F)c2)CC1)c1ccc(F)cc1,activation,[1],13.4% and 14.3%
same,Potency,[2],inactive
same,Potency,[3],inactive
